# Test results taken from PubChem BioAssay AID618 (Sanford-Burnham Center for Chemical Genomics, 2007).
# In all, about 87,000 compounds went through this assay and about 540 (0.62%) were called active. The rule behind the calls is not given here. Many of the other results were omitted from the sample, so actives are more common in it than they were. Results with a measured potency or affinity are listed apart.
# Assay: MT1-MMP gene expression reporter suppression – cell-based, luciferase reporter, luminescence (AID 618);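 note: actives suppress MT1-MMP promoter-driven transcription so potencies describe inhibitors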
# Conditions: MT1-MMP promoter luciferase reporter cells
row,SMILES,outcome
1,O=C(NCC1COc2ccccc2O1)c1c[nH]c2ccc(S(=O)(=O)N3CCOCC3)cc2c1=O (stereo unspecified),inactive
2,CCN1C(=O)C2C(c3ccccc3F)NC(Cc3ccc(O)cc3)(C(=O)OC)C2C1=O (stereo unspecified),inactive
3,Cc1cc(NCCCn2ccnc2)n2nc(C)c(-c3ccc(Cl)cc3)c2n1,inactive
4,COC(=O)c1ccc(Cn2nc(C(F)(F)F)cc2C)cc1,inactive
5,O=C(CCCOc1ccccc1)N1CCN(c2ccccc2)CC1,inactive
6,O=C(CCn1c(=O)[nH]c2ccsc2c1=O)N1CCN(c2cccc(Cl)c2)CC1,inactive
7,O=C(COC(=O)c1cccs1)c1ccc2ccccc2c1,inactive
8,Cc1cc(C(=O)CN2C(=O)C3CC=CCC3C2=O)c(C)n1-c1ccccc1 (stereo unspecified),inactive
9,c1c2c(cc3sc(N4CCCCC4)nc13)OCCO2,active
10,COc1ccc2c(c1OC)C(=O)N(c1ccc3c(c1)CCC3)C2=O,inactive
11,CCN(Cc1ccccc1)S(=O)(=O)c1ccc2oc(C(=O)O)c(C)c2c1,inactive
12,COc1ccc(OC)c(NC(=O)Cc2coc3cc(C)cc(C)c23)c1,inactive
13,Cc1ccc(C)c(OCCCC(=O)O)c1,inactive
14,Clc1ccc(-c2nc(N3CCCCC3)nc3ccccc23)cc1,inactive
15,COC(=O)c1ccc(C(=O)OC)c(NC(=O)CCC(=O)O)c1,inactive
16,Oc1ccc(Nc2nc3ccccc3nc2Nc2ccc(O)cc2)cc1,inactive
17,CCOc1nc(C)ccc1-c1noc(-c2ccco2)n1,inactive
18,COc1ccc(-c2nnn(CC(=O)NCc3ccccc3)n2)cc1OC,inactive
19,CCc1ccc2oc(-c3cc(N=Cc4cccc(OC)c4O)ccc3O)nc2c1,active
20,Cc1ccc2oc(Nc3nc(C)cc(C)n3)nc2c1,inactive
21,Cc1nc2ccccc2c(=O)n1/N=C/c1ccc(N(C)C)cc1,inactive

row,SMILES,outcome
1,Cc1cccc2cc3c(N)c(C(=O)N4CCOCC4)sc3nc12,inactive
2,CNCc1ccc(OCc2ccccc2)c(OC)c1,inactive
3,Cc1ccc(Oc2cc(-n3nc(C)cc3C)ncn2)cc1,inactive
4,CCc1nn2cc(-c3ccccc3)nc2s1,active
5,CCC(O)c1cc2c(cc1NC(=O)c1cccs1)OCCO2 (stereo unspecified),inactive
6,CC(C)(C)NCC(O)COc1ccccc1C(=O)CCc1ccccc1 (stereo unspecified),inactive
7,Nc1nc(-c2cccc(Br)c2)cs1,inactive
8,CCn1c(=O)c(=O)n(CC)c2cc(S(=O)(=O)Nc3cccc(OC)c3)ccc21,inactive
9,Clc1ccc(NC2=NCCCCC2)cc1,inactive
10,COc1ccc2nc(NC(=O)c3cc(C)oc3C)sc2c1,inactive
11,CCN(CC)c1ccc2cc(-c3nnc(-c4ccccc4)o3)c(=O)oc2c1,inactive
12,CCCNC(=O)Cn1cnc2sc(C(=O)NCCN(CC)CC)c(C)c2c1=O,inactive
13,Cc1cccc(-n2ncc(C#N)c2N)c1,inactive
14,CC1CCc2nc(NC(=O)c3ccco3)sc2C1 (stereo unspecified),active
15,COc1ccc(-c2nn(-c3ccccc3)cc2C(=O)N2CCOCC2)cc1,inactive
16,Cc1ccc2[nH]c(C(=O)O)c(-c3ccccc3)c2c1,inactive
17,c1ccc(C2=Nn3c(nnc3-c3ccncc3)SC2)cc1,inactive
18,CCCC1=Nc2cc(C(=O)NCCCOCC)ccc2Sc2ccccc21,active
19,O=C(Cc1ccc(F)cc1)NCCc1ccccc1,inactive
20,N#Cc1nc(-c2ccco2)oc1N1CCN(c2cccc(Cl)c2)CC1,inactive
